# In PubChem BioAssay (NCI):
# The panel holds about 83,000 compounds, 20% with a hit somewhere; the sample as a whole holds those more often.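 Each cell line was grown in a 96-well plate and treated with one concentration of compound for 48 hours. Values below 10 were considered active.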 The source made the active and inactive calls.
# System: MDA-MB-468 breast
# Experiment: NCI-60 one-dose screen, 48 h (100 = growth as untreated, 0 = no growth, -100 = all killed)
# Settings: 10 µM unless noted
row,SMILES,growth
1,CC1=C[C@H]2c3c(c(O)c(O)c4oc5cc(O)ccc5c(=O)c34)[C@H](c3cc(O)c(O)c4oc5cc(O)ccc5c(=O)c34)[C@H]2C(C)(C)C1,34.3% (inactive)
2,COc1cc(C2Nc3ccccc3S2)cc(CN2CCOCC2)c1O (stereo not given),26.3% (inactive)
3,O=C1OCC2=C1C(c1cccc(F)c1)c1cc3c(cc1N2CCO)OCCO3 (stereo not given),-8.31% (active)
4,O=S(=O)(NCCNc1cc(-c2c(-c3cccc(O)c3)nc3sccn23)ccn1)c1ccc(C(F)(F)F)cc1,30.7% (inactive)
5,COc1cc(/C=C2\C=C(c3ccccc3)N(CCc3ccccc3)C2=O)cc(OC)c1OC,89.2% (inactive)
6,O=C(CCCCCCCCC(=O)N/N=C\c1ccccc1O)N/N=C\c1ccccc1O,-28.4% (active)
7,O=c1ccc(N=Nc2ccccc2)ccc1Cl,-51.2% (active)
8,Cc1ccc(N)cc1F,100% (inactive)
9,Cc1ccc(-c2nc3nc(-c4ccc(F)cc4)nc(N4CCCNCC4)c3o2)cc1,-75.5% (active)
10,C=C1CCC2C3(C)COC(c4ccc(SC)cc4)OC3CCC2(C)C1C/C=C1/C(=O)OCC1O (stereo not given),77.4% (inactive)
11,O=C(NNc1nc2cc(F)c(F)cc2n2c(CN3CC4CNCC4C3)ccc12)c1cnccn1 (stereo not given),-4.58% (active)
12,CCCCCCCCCCC/C=C\C[C@H](O)C/C=C1/C(=O)C=C[C@@H]1C/C=C\CCCC(=O)OC,-46.3% (active)
13,O=C1/C(=C/c2ccccn2)CCc2ccccc21,98.4% (inactive)
14,Nc1ccn(C2O[C@H](CO)[C@@H](O)[C@H]2O)c(=O)n1 (stereo not given in full),96.8% (inactive)
15,O[C@@H]1Cc2ccc3ccccc3c2N[C@H](c2ccoc2)C1,79.4% (inactive)
16,Cn1cc(-c2csc(-c3c[nH]c4ccccc34)n2)c2cnccc21,-20.8% (active)
17,CC(=O)OC(C)C(=O)NCC(C)O (stereo not given),105% (inactive)
18,O=C1NC(=O)N(Cc2ccccc2)CC1Br (stereo not given),104% (inactive)
19,O=C(Nc1ccc(CO)cc1)c1ccccc1Nc1ccnc(C(F)(F)F)c1,123% (inactive)
20,O=C(CC12CC3CC(CC(C3)C1)C2)NCCOCCOCCNC(=O)c1cc2c(o1)C(=O)c1ccccc1C2=O,-60.7% (active)

row,SMILES,growth
1,NC(=O)c1cc(I)ccc1NC(=O)COc1ccc(Cl)cc1Cl,71.7% (inactive)
2,OCC(O)C(O)C(O)C(/C=N/Nc1ccccc1)=N/Nc1ccccc1 (stereo not given),68% (inactive)
3,C[N+]1=C(/C=C\C=C\c2ccccc2)C(C)(C)c2ccccc21,-14.9% (active)
4,O=C(NNc1ccccc1)C1CCCN1 (stereo not given),81% (inactive)
5,O=[N+]([O-])c1ccc(N/N=C/C2CCCCCC2)c([N+](=O)[O-])c1,86.4% (inactive)
6,CC(C)C(=O)c1ccc(Cl)s1,91.6% (inactive)
7,CCOC(=O)c1c2c(n(-c3ccc(C#N)cc3)c1-c1ccccc1)C=CCC2,88.9% (inactive)
8,Clc1ccc(/C=C/c2ccccn2)c(Cl)c1,29.3% (inactive)
9,Cc1occc1-c1n[nH]c(=S)n1N1C(=O)CSC1=S,103% (inactive)
10,COc1ccc(C2C=C(c3ccc(Cl)c(Cl)c3)N=C3SC(C)=CN32)cc1 (stereo not given),88.6% (inactive)
11,COc1ccccc1-n1c(-c2csc(NC(C)=O)n2)n[nH]c1=S,100% (inactive)
12,Clc1ccc(Nc2ccnc(N3CCN(c4ccnc5cc(Cl)ccc45)CC3)n2)cc1,39.4% (inactive)
13,C[C@@]1(C(=O)Nc2ccc(F)nc2)CCCN1c1nc(Nc2cc(C3CC3)[nH]n2)c2cccn2n1,13.1% (inactive)
14,CC(Cl)(CCl)CS(=O)(=O)c1ccc(Cl)cc1 (stereo not given),104% (inactive)
15,COc1cc(NC(=O)Nc2cnc(Nc3ccc(N4CCOCC4)cc3)nc2Oc2cccc(OC)c2)cc(OC)c1,29.9% (inactive)
16,Clc1ccc(/C=C/c2ccccn2)cc1,38.3% (inactive)
17,N#Cc1ccc(O)c(C2=NCC(c3ccccc3)O2)c1 (stereo not given),32.3% (inactive)
18,COCCn1cc(-c2nc(-c3cc4cccnc4n3CCOC)cs2)c2cc(OC)ccc21,-18.4% (active)
19,CCN(CC)c1ccc(C(=O)c2ccc(N(CC)CC)cc2)cc1,-36% (active)
20,CC(=O)Nc1ccc(NC(C)=O)c2c1C(=O)c1ccccc1C2=O,107% (inactive)
